Source: PubChem BioAssay
Bead autofluor – flagged as autofluorescent in microsphere protease counterscreen | compound autofluorescence counterscreen, microsphere flow cytometry; stronger effect = higher value | fluorescence intensity (test concentration not listed) | 3.1% of 360,000 active | AID 624483; in the data active = fluorescence intensity above about 16000; inconclusive = no clear call, values can overlap the other calls
BoNT-A LC inh2 – inhibitors of Botulinum neurotoxin A light chain protease. multiplex microsphere protease substrate cleavage, flow cytometry. inhibition, % at 10 µM. 0.17% of 360,000 active. AID 588499; note: plate controls were buffer without enzyme for full effect and enzyme alone for no effect
Anthrax LF prot – blocks Bacillus anthracis lethal factor protease; P15917; multiplex microsphere protease cleavage assay, LF; inhibition, % at 10 µM; 0.12% of 360,000 active; AID 588501; note: plate controls were buffer without enzyme for full effect and enzyme alone for no effect
TcdB inh – blocks C. difficile toxin B glycohydrolase activity; P18177; TcdB glycohydrolase enzymatic assay, plate reader; inhibition, % at 9.99 µM; 0.24% of 350,000 active; AID 652162; in the data active = inhibition above about 10%
BoNT-F LC inh – BoNT F light chain protease inhibition. Multiplex microsphere protease cleavage assay, flow cytometry. inhibition, % at 10 µM. 0.22% of 360,000 active. AID 588497; in the data active = inhibition above about 35%, passing the limit was not always enough; inconclusive = no clear call, values can overlap the other calls; note: plate controls were buffer without enzyme for full effect and enzyme alone for no effect
* marks the source's active call; other numbers are inactive results; ? = inconclusive; nt = no result given. The entries come from a sample that favours hits as a whole. Cut-off read from the data, not from the text of the source, unless noted: active = inhibition above about 30%; inconclusive = no clear call, values can overlap the other calls; inactive = below that.

SMILES	Bead autofluor	BoNT-A LC inh2	Anthrax LF prot	TcdB inh	BoNT-F LC inh
Cc1nn(-c2ccccc2)c2c1C1(C(=O)N3c4c(cccc41)C(C)CC3(C)C)C(C#N)=C(N)O2 (stereo unspecified)	22394*	2.2	-1.3	2.2	0.0
CC(=O)N(C)C[C@H]1Oc2ncc(C#Cc3ccccn3)cc2C(=O)N([C@H](C)CO)C[C@H]1C	nt	nt	nt	-1.6	nt
CC(C)(Oc1cccc2ccccc12)C(=O)O	17702*	-2.5	-2.8	nt	-6.5
O=C(NC1CCCCC1)[C@H]1N[C@H]2c3ccc(-c4cccc(F)c4)c(=O)n3C[C@H]2[C@@H]1CO	nt	nt	nt	0.7	nt
O=C(c1ccc2c(c1)C(=O)N(Cc1ccco1)C2=O)N1CCOCC1	23883*	-4.8	-1.3	0.6	-5.0
Cc1ccc(C(=O)OCC(=O)Nc2ncc(C(F)(F)F)cc2Cl)cc1NC(=O)c1ccco1	20917*	-3.8	0.7	nt	-4.0
O=C(c1ccccc1)N(Cc1ccc(F)cc1)Cc1nc2ccccc2c(=O)[nH]1	6834	-0.6	-4.2	nt	-5.8
C[C@H]1CN([C@@H](C)CO)C(=O)c2cccc(NS(=O)(=O)c3ccc(F)cc3)c2O[C@@H]1CN(C)Cc1ccc(C(=O)O)cc1	nt	nt	nt	0.5	nt
COc1ccc(NC(=O)N2C[C@H](O)COC[C@H]3O[C@H](CC(=O)NCc4ccccc4OC)CC[C@@H]32)cc1	nt	nt	nt	0.6	nt
CO[C@H]1CN(C)C(=O)c2ccc(NS(=O)(=O)c3ccccc3C)cc2OC[C@@H](C)N(S(C)(=O)=O)C[C@@H]1C	nt	nt	nt	0.0	nt
C[C@@H]1CN([C@@H](C)CO)C(=O)c2c(c3ccccc3n2C)-c2ccccc2CO[C@@H]1CN(C)C(=O)[C@H]1CCCN1C	nt	nt	nt	0.2	nt
O=C1CC(N2CCN(c3ccccc3)CC2)C(=O)N1c1cccc(Cl)c1 (stereo unspecified)	3465	-2.6	-0.7	0.6	16.6
CCn1c(=O)c2cc(C(=O)N(C)CC(OC)OC)sc2c2ccccc21	2981	-3.2	38.5*	1.3	2.7
N=c1n(-c2ccccc2)c(O)cc(=O)n1-c1ccccc1	22975*	-2.6	-0.4	nt	-6.9
Cc1nc2ccccc2n1C1CC(=O)N(Cc2ccccc2)C1=O (stereo unspecified)	23623*	-1.5	-2.9	nt	-3.5
Cc1cccc(-c2nc(CSCC(=O)N3CCN(c4ccccn4)CC3)c(C)o2)c1	16627*	-1.4	-5.4	nt	-7.0
Cc1c2ccncc2cc2c1[nH]c1ccccc12	6323	0.1	-5.0	3.2	6.4
Cc1cc(/C=C2\Sc3ccccc3N2C)cc(C)[n+]1CC1CCCO1 (stereo unspecified)	5172	42.5*	14.9	0.3	0.8
Nc1nnc(SCc2ccc(F)cc2Cl)s1	21708*	6.7	1.9	1.0	6.6
COc1cc(O)ccc1C(=O)CCc1ccc(O)cc1	4334	3.4	2.3	16.7*	-6.8
O=C(Nc1ccccc1)[C@@H]1[C@@H](CO)[C@@H]2Cn3c(cccc3=O)[C@@H]2N1Cc1ccccc1Cl	nt	nt	nt	1.1	nt
O=C1c2cccnc2C(O)N1C1CCCCC1 (stereo unspecified)	23226*	-3.3	-0.8	-0.2	-3.6
C=CCNC(=O)c1ccc(-c2nc(-c3ccc(Cl)c(Cl)c3)cs2)cc1	22537*	?	-3.7	nt	-3.1
Cc1ccc(S(=O)(=O)c2c(N)n(/N=C/c3ccco3)c3nc4ccccc4nc23)cc1	20865*	-0.2	-3.9	nt	-4.2
Nc1nc(CCOc2ccc(F)cc2)cs1	3250	-0.1	-4.0	11.1*	-5.1
SMILES	Bead autofluor	BoNT-A LC inh2	Anthrax LF prot	TcdB inh	BoNT-F LC inh
CC(C)CC#Cc1cnc2c(c1)C(=O)N([C@@H](C)CO)C[C@@H](C)[C@@H](CN(C)S(=O)(=O)c1cn(C)cn1)O2	nt	nt	nt	-0.3	nt
C[C@@H]1CCCCO[C@H](CN(C)S(C)(=O)=O)[C@@H](C)CN([C@H](C)CO)C(=O)c2cc(NC(=O)CCC(F)(F)F)ccc2O1	nt	nt	nt	0.7	nt
Cc1cc(Nc2c(C)n(C)n(-c3ccccc3)c2=O)n2c(nc3ccccc32)c1C#N	9784	0.3	3.1	nt	9.5
O=C(O)C[C@H]1C[C@@H]2c3cc(NC(=O)C4CCOCC4)ccc3O[C@@H]2[C@H](CO)O1	nt	nt	nt	-1.1	nt
CC1(C)Cc2c(C#N)c(N)sc(=S)c2CO1	4535	25.5	24.1	nt	21.6
CCN1CCCc2cc(CN(CCN3CCOCC3)C(=O)Nc3ccc(C)c(C)c3)ccc21	20262*	-1.8	-2.3	nt	-9.3
COc1ccc(-n2c(COc3ccccc3)nnc2SCc2ccc(C#N)cc2)cc1	19781*	-0.4	-6.6	nt	-1.8
CCOC(=O)CSc1nnc(CSc2nc3sc4c(c3c(=O)[nH]2)CCC4)n1C	9729	-0.3	5.3	nt	6.9
Cc1ccc(C)c(N2CCN(C(=O)c3cc4sccc4n3C)CC2)c1	22451*	?	-1.1	nt	-11.3
